Inhibition data for 37 compounds are collected here from ChEMBL document CHEMBL1157539, “Thousands of chemical starting points for antimalarial lead identification” (Nature, 2010).

Each structure is given as a SMILES string.

The test system of this experiment is Plasmodium falciparum. In words: GSK_TCMDC: Inhibition of Plasmodium falciparum 3D7 in whole red blood cells, using parasite LDH activity as an index of growth. Test compounds present at 2uM. The class given is functional.
`CC(C)c1ccc(CN2CCC(CNC(=O)c3cc(-c4ccccc4F)cs3)C2)cc1.O=C(O)C(F)(F)F` (configuration not stated) gave an Inhibition of 100%.
Next, `O=C(O)C(F)(F)F.c1cc(CNCC2CCN(CC3CCCCC3)CC2)cc(-n2ccnc2)c1`: 100%; `CC1(C)CC(=O)c2c(O)cc(OCc3ccncc3)cc2O1.Cl`: 92%.
As for `CCOc1cc(NC(=O)Nc2ccnc3ccccc23)cc(OC)c1.Cl`, the figure is 98%; as for `C=CCNS(=O)(=O)c1ccc(NC(=O)C(C)Oc2ccc([N+](=O)[O-])cc2)cc1` (configuration not stated), 100%.
As for `Cc1cc(C(F)(F)F)cc(-n2ncc(-c3ccc(C(=O)NCc4ccccc4N)cc3)c2N)n1.O=C(O)C(F)(F)F`, the figure is 99%.
Compound `Oc1ccc2[nH]c(-c3cccc(F)c3)nc2c1CN1CCC(O)(c2ccccc2)CC1` returned an Inhibition of 97%.
Regarding `COCCNCc1cccc(C#Cc2cc3ncnc(Nc4ccc(OCc5cccc(F)c5)c(Cl)c4)c3s2)n1`, the Inhibition is 99%.
As for `COCCN(C(=O)Cc1cccs1)C(C(=O)NCc1ccc(OC)cc1)c1ccc(C(C)C)cc1` (configuration not stated), the figure is 96%; as for `O=C(O)C(F)(F)F.O=S(=O)(NCCN1CCCC1)c1ccc(-c2ccc(CNCc3ccsc3)cc2)s1`, 99%.
Next, `CN(Cc1ccccc1)C1CCN(c2cc(NC(=O)c3cccc(F)c3)ccn2)CC1.O=C(O)C(F)(F)F`: 93%.
Next, `NC1=NC(c2ccccc2)(c2ccccn2)C(=O)N1CCCc1ccccc1.O=C(O)C(F)(F)F` (configuration not stated): 85%; `Cc1cc(N[C@@H](Cc2ccccc2)C(=O)NCc2cccc(F)c2)nc(NCc2ccccc2C)n1.O=C(O)C(F)(F)F`: 100%.
Consider `Cc1ccc(Cn2cnc3cc(C(=O)Nc4ccc(-c5ccc(CN(C)C)cc5)cc4)ccc3c2=O)o1`, for which the Inhibition worked out at 82%.
As for `COc1cc2c(cc1OC)CN(CCCCc1ccc(NC(=O)c3cc(Cl)cc(Cl)c3)cc1)CC2`, the figure is 95%; as for `CCCCCN1CCCC(CNS(=O)(=O)c2cccc(C(=O)Nc3ccc(C(F)(F)F)cc3)c2)C1.O=C(O)C(F)(F)F` (configuration not stated), 96%; as for `O=C(/C=C/c1ccc(Cl)c(Cl)c1)NCCCCCN1CCCN(C(=O)Nc2ccc(F)c(F)c2)CC1`, 100%.
`Cc1cccc2nc(-c3ccc(-c4cccc(CNCc5cnn(-c6ccccc6)n5)c4)s3)[nH]c12.O=C(O)C(F)(F)F` registered an Inhibition of 98%.
Next, `Cl.N=C(NCCc1ccc(Cl)cc1)c1ccc(Cl)c(Cl)c1`: 100%.
On to `COc1ccc(CCNCCCCCNCCCc2ccc(Cl)cc2)cc1OC.Cl`, for which the Inhibition was found to be 100%.
As for `Nc1c(Cl)cc(C(O)CNCCCCCOCCc2ccccc2)cc1C(F)(F)F` (configuration not stated), the figure is 99%.
Next, `CC(=O)c1c[nH]c(C(=O)Nc2ccc(-c3cn4ccccc4n3)cc2)c1`: 98%.
As for `COc1ccc(Nc2nccc(N3CCC(NC(=O)C(C)c4ccc(Cl)cc4)C3)n2)cc1` (configuration not stated), the figure is 85%; as for `Br.CCCc1cc(C)ccc1OCCCON1C(N)=NC(N)=NC1(C)C`, 97%.
`Oc1c(Br)cc2oc3c(c2c1CNCc1ccccc1)CCCC3`: the Inhibition came to 99%.
Take `O=C(NCC1CCC(C(=O)NCc2cccc(C(F)(F)F)c2)CC1)c1ccc(O)c(-c2ccc(Cl)c(Cl)c2)c1` (configuration not stated): the Inhibition came to 98%.
As for `COCCNCc1ncsc1-c1ccc2c(Nc3cc(O)c(Cl)cc3F)ccnc2c1`, the figure is 100%; as for `Cl.Nc1ccc(-c2nc3c(ccc4ccccc43)[nH]2)cc1`, 84%.
Turning to `COc1cc(-c2cc3cc(Cl)c(Cl)cc3[nH]2)ccc1C(=O)NCCC1CCCN1C.O=C(O)C(F)(F)F` (configuration not stated), the Inhibition was determined as 91%.
Next, `O=C(NC1CCCCC1)N(Cc1cccc(-c2ccc(CNC3CCCC3)cc2)c1)C1CCN(Cc2ccccc2)CC1.O=C(O)C(F)(F)F`: 98%; `COc1ccc2[nH]ccc(=NN=CC=Cc3ccccc3)c2c1`: 100%; `CCCCCn1c(Sc2ccc(C#N)c([N+](=O)[O-])c2)nnc1-c1cccc(Cl)c1`: 95%.
Compound `COc1cccc2cc(C(=O)N[C@@H](CC(C)C)C(=O)N[C@H](/C=N/N(C)C(=O)OC(C)(C)C)CC(=O)OC(C)(C)C)oc12` had an Inhibition of 87%.
As for `CC(C)c1ncc(-c2ccncc2)c(C2CCC(CNC(=O)c3ccncc3)CC2)n1` (configuration not stated), the figure is 85%; as for `Cc1[nH]c(C)c(-c2ccc(/C=C/c3ccccn3)cc2)c(=O)c1Cl`, 97%; as for `COc1cc2cc(Cc3cnc(N)nc3N)ccc2c(OC)c1OC.Cl`, 97%.
Consider `C=CCCCNCC(NCCCNc1cc(=O)c2ccccc2[nH]1)c1cc(Br)cc(Br)c1` (configuration not stated), for which the Inhibition is on record as 94%.
